Results: PubChem BioAssay (NCATS)
Where “and” joins values, the source holds several entries; their conditions need not be identical. Identical values can stand only once. Records with an inconclusive call do not appear. Where a structure was tested more than once in an assay, its records may differ in their call. Calls of active or inactive are those of the source. The call rests on the fitted dose curve; in most records, active means well fitted inhibition curve with a large enough effect; inconclusive means small, poorly fitted or top-dose-only effect; inactive means flat fitted curve, though single readings scatter.

Experiments:
CRL-7250 = normal cell line; assay: Cytotoxic Profiling of Annotated Libraries Using Quantitative High-Throughput Screening (AID 1296008); settings: Five cell lines viability, CellTiter-Glo ATP luminescence, 48-72 h; max response: active compounds read low; on max response: on the % scale 0 is the no-effect control and ±100 the full control effect
Procedure, shortened: (§1)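 Cytotoxicity was measured as CellTiter-Glo ATP luminescence, read after 10 min at room temperature. Compound treatment of the cells lasted 48 or 72 hr at 37 degrees Celsius in a qHTS format.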

HEK293 = assay: as above; settings: Five cell lines viability, CellTiter-Glo ATP luminescence, 48-72 h; max response: active compounds read low
Procedure, shortened: as §1

HaCat [1] = assay: as above; settings: Five cell lines viability, CellTiter-Glo ATP luminescence, 48-72 h; max response: active compounds read low
Procedure, shortened: as §1

KB-3-1 = assay: as above; settings: Five cell lines viability, CellTiter-Glo ATP luminescence, 48-72 h; max response: active compounds read low
Procedure, shortened: as §1

NIH3T3 [2] = assay: as above; settings: Five cell lines viability, CellTiter-Glo ATP luminescence, 48-72 h; max response: active compounds read low
Procedure, shortened: as §1

HACAT [3] = assay: qHTS assay to identify novel small-molecules to repurpose for Merkel cell carcinoma treatment (AID 1296009); settings: MCC and control cell lines, CellTiter-Glo viability, 72 h; at 44.8 µM (top of the series) unless noted
Procedure, shortened: (§2)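 72 hr, 37 degree celsius; NPC 8-pt / MIPE 11-pt dose response; compound pinned in DMSO; CellTiter-Glo, 10 min RT, luminescence; normalized to no-cell and DMSO controls.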

MCC-13 = assay: as above; settings: MCC and control cell lines, CellTiter-Glo viability, 72 h; series mostly up to 46 µM
Procedure, shortened: as §2

MCC-26 = assay: as above; settings: MCC and control cell lines, CellTiter-Glo viability, 72 h; series mostly up to 46 µM
Procedure, shortened: as §2

MKL-1 = assay: as above; settings: MCC and control cell lines, CellTiter-Glo viability, 72 h; series mostly up to 46 µM
Procedure, shortened: as §2

MKL-2 = assay: as above; settings: MCC and control cell lines, CellTiter-Glo viability, 72 h; series mostly up to 46 µM
Procedure, shortened: as §2

UISO = assay: as above; settings: MCC and control cell lines, CellTiter-Glo viability, 72 h; series mostly up to 46 µM
Procedure, shortened: as §2

WaGa = assay: as above; settings: MCC and control cell lines, CellTiter-Glo viability, 72 h; series mostly up to 46 µM
Procedure, shortened: as §2

HEK293T = assay: as above; settings: MCC and control cell lines, CellTiter-Glo viability, 72 h
Procedure, shortened: as §2

PC49 = assay: qHTS profiling for inhibitors of Plasmodium falciparum proliferation (AID 504749); settings: P. falciparum in erythrocytes, SYBR Green DNA, 72 h; series mostly up to 28.7 µM
Procedure, shortened: (§3)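 Infected RBCs, 0.3% parasitemia/2.5% Hct final; cpd 72 h, 37 C, 5% CO2; lysis buffer with saponin/triton/SYBR Green I, o/n RT dark; FI 485/535; norm. to artemisinin (0.29 uM) and DMSO.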

SC27B = assay: as above; settings: P. falciparum in erythrocytes, SYBR Green DNA, 72 h; series mostly up to 28.7 µM
Procedure, shortened: as §3

TAB109 = assay: as above; settings: P. falciparum in erythrocytes, SYBR Green DNA, 72 h; series mostly up to 28.7 µM
Procedure, shortened: as §3

TAB113 = assay: as above; settings: P. falciparum in erythrocytes, SYBR Green DNA, 72 h; series mostly up to 28.7 µM
Procedure, shortened: as §3

TAB165 = assay: as above; settings: P. falciparum in erythrocytes, SYBR Green DNA, 72 h; series mostly up to 28.7 µM
Procedure, shortened: as §3

W2 = assay: as above; settings: P. falciparum in erythrocytes, SYBR Green DNA, 72 h; series mostly up to 28.7 µM
Procedure, shortened: as §3

NIH3T3 [4] = assay: qHTS assay to identify novel small-molecules to repurpose for Merkel cell carcinoma treatment (AID 1296009); settings: MCC and control cell lines, CellTiter-Glo viability, 72 h; at 44.8 µM (top of the series) unless noted
Procedure, shortened: as §2
Further: nearly all actives have a fitted effect of over 60% in size.
Potency means the concentration at half of the fitted maximal effect.

CCC(=O)O[C@]1(C(=O)SCF)[C@H](C)C[C@H]2[C@@H]3C[C@H](F)C4=CC(=O)C=C[C@]4(C)[C@@]3(F)[C@@H](O)C[C@@]21C
inactive: outcome (CRL-7250) | max response (HEK293) 1.44% and 1.99% | max response (HaCat [1]) 0.77% | outcome (HaCat [1]) | max response (KB-3-1) 26.7% | outcome (KB-3-1) | max response (NIH3T3 [2]) 1.81% and -2.44% | outcome (HACAT [3]) | Potency (MCC-13) | Potency (MCC-26) | Potency (MKL-1) | Potency (MKL-2) | Potency (UISO) | Potency (WaGa)

CC(C)OC(=O)OCOP(=O)(CO[C@H](C)Cn1cnc2c(N)ncnc21)OCOC(=O)OC(C)C
inactive: max response (CRL-7250) -6.19% | outcome (CRL-7250) | outcome (HaCat [1]) | outcome (KB-3-1) | max response (NIH3T3 [2]) -4.05% and -25.8% | outcome (HACAT [3]) | outcome (HEK293T; at 44.8 µM (top of the series) unless noted) | Potency (MCC-13) | Potency (MCC-26) | Potency (MKL-1) | Potency (MKL-2) | Potency (WaGa)

Nc1nc(N)c2nc(CNc3ccc(C(=O)NC(CCC(=O)O)C(=O)O)cc3)cnc2n1 (stereo not drawn)
active: Potency (CRL-7250) 118 nM | Potency (HEK293) 132 nM | Potency (KB-3-1) 33.2 nM | Potency (NIH3T3 [2]) 93.5 nM
inactive: Potency (PC49) | Potency (SC27B) | Potency (TAB109) | Potency (TAB113) | Potency (TAB165) | Potency (W2) | max response (HaCat [1]) 4.29% | Potency (MCC-26) | Potency (MKL-1) | Potency (MKL-2)

CC(C)C[C@H](NC(=O)[C@H](CCc1ccccc1)NC(=O)CN1CCOCC1)C(=O)N[C@@H](Cc1ccccc1)C(=O)N[C@@H](CC(C)C)C(=O)[C@@]1(C)CO1
active: Potency (CRL-7250) 211 nM and 209 nM | Potency (HEK293) 37.6 nM and 23.5 nM | Potency (HaCat [1]) 332 nM | Potency (KB-3-1) 1.84 µM and 132 nM | Potency (NIH3T3 [2]) 299 nM and 235 nM | Potency (MCC-13) 84.1 nM and 418 nM | Potency (MCC-26) 0.105 µM | Potency (MKL-1) 5.3 nM and 37.2 nM | Potency (MKL-2) 1.1 nM and 14.8 nM | Potency (UISO) 18.8 nM and 59 nM | Potency (WaGa) 4.7 nM and 29.6 nM

O=C(O)C1CCCN(CCC=C(c2ccccc2)c2ccccc2)C1 (stereo not drawn)
inactive: outcome (CRL-7250) | max response (HEK293) 3.73% | max response (HaCat [1]) -1.89% | max response (KB-3-1) 5.05% | max response (NIH3T3 [2]) 3.07% | Potency (MCC-13) | Potency (MKL-1) | Potency (MKL-2) | Potency (UISO) | Potency (WaGa)

NC(=O)c1ccc2[nH]ccc2c1
inactive: max response (CRL-7250) -5.07% | max response (HEK293) -1.44% | max response (HaCat [1]) 0.172% | max response (KB-3-1) 5.8% | max response (NIH3T3 [2]) -9.23% | Potency (MCC-13) | Potency (MKL-1) | Potency (MKL-2) | Potency (UISO) | Potency (WaGa)

COc1ccc2cc3[n+](cc2c1OC)CCc1cc2c(cc1-3)OCO2
active: Potency (PC49) 2.51 µM | Potency (SC27B) 1.26 µM | Potency (TAB109) 631 nM | Potency (TAB113) 1 µM | Potency (TAB165) 0.794 µM | Potency (W2) 601 nM | Potency (CRL-7250) 1.06 µM and 4.18 µM | Potency (HEK293) 1.33 µM and 1.05 µM | Potency (KB-3-1) 20.6 µM and 13.2 µM | Potency (MKL-1) 1.88 µM and 2.96 µM | Potency (MKL-2) 841 nM and 1.48 µM | Potency (UISO) 9.44 µM and 14.8 µM | Potency (WaGa) 2.09 µM
inactive: max response (NIH3T3 [2]) -15.5% and -8.88% | Potency (MCC-13) | Potency (MCC-26)

Cn1c(=O)c2c(ncn2CC(O)CO)n(C)c1=O (stereo not drawn)
inactive: max response (CRL-7250) 2.57% and -3.36% | max response (HaCat [1]) 2.18% | outcome (HaCat [1]) | max response (KB-3-1) 3.89% | outcome (KB-3-1) | max response (NIH3T3 [2]) 2.82% and -0.547% | outcome (HACAT [3]) | Potency (MCC-13) | Potency (MCC-26) | Potency (MKL-1) | Potency (MKL-2) | Potency (UISO) | Potency (WaGa)

COc1cc2nc(N3CCCN(C)CC3)nc(NC3CCN(Cc4ccccc4)CC3)c2cc1OC
active: Potency (CRL-7250) 9350 nM | Potency (HEK293) 6620 nM | Potency (MCC-26) 23.5 µM | Potency (MKL-1) 2.96 µM | Potency (MKL-2) 1.32 µM | Potency (UISO) 14.8 µM

O=C(NCC1CN(c2ccc(N3CCOCC3=O)cc2)C(=O)O1)c1ccc(Cl)s1 (stereo not drawn)
inactive: outcome (CRL-7250) | max response (HEK293) -28.8% | outcome (HaCat [1]) | max response (KB-3-1) -19.6% | max response (NIH3T3 [2]) 3.35% | outcome (NIH3T3 [2]) | outcome (HACAT [3]) | Potency (MCC-13) | Potency (MKL-1) | Potency (MKL-2) | outcome (NIH3T3 [4]) | Potency (UISO) | Potency (WaGa)

CCOC(=O)c1ccc(C#Cc2ccc3c(c2)C(C)(C)CCS3)nc1
inactive: Potency (PC49) | Potency (SC27B) | max response (CRL-7250) -0.581% and -12.4% | outcome (HaCat [1]) | max response (KB-3-1) 5.71% and 0.466% | max response (NIH3T3 [2]) -3.55% | outcome (NIH3T3 [2]) | outcome (HACAT [3]) | Potency (MCC-13) | Potency (MCC-26) | Potency (MKL-1) | outcome (NIH3T3 [4]) | Potency (UISO) | Potency (WaGa)

CCN1CCCC1CNC(=O)c1cc(S(N)(=O)=O)ccc1OC (stereo not drawn)
inactive: outcome (CRL-7250) | max response (HEK293) -9.26% | max response (HaCat [1]) 2.07% | outcome (KB-3-1) | max response (NIH3T3 [2]) -4.16% | Potency (MCC-13) | Potency (MCC-26) | Potency (MKL-1) | Potency (MKL-2) | Potency (UISO) | Potency (WaGa)

CCCCOc1ccc(CC(=O)NO)cc1
active: Potency (TAB109) 2240 nM | Potency (TAB165) 3.16 µM | Potency (W2) 572 nM | Potency (NIH3T3 [2]) 23700 nM | Potency (UISO) 16.8 µM
inactive: Potency (PC49) | max response (CRL-7250) -23.3% | max response (HEK293) -50.4% | max response (KB-3-1) -6.89% | outcome (KB-3-1) | max response (NIH3T3 [2]) -7.85% | Potency (MCC-13) | Potency (MCC-26)

O=c1oc2c(O)c(O)cc3c(=O)oc4c(O)c(O)cc1c4c23
active: Potency (TAB165) 1.41 µM | Potency (W2) 1900 nM
inactive: Potency (PC49) | max response (CRL-7250) -1.07% | outcome (HEK293) | max response (HaCat [1]) 0.0618% and -16.9% | max response (KB-3-1) -24.2% and 0.262% | max response (NIH3T3 [2]) 2.17% | outcome (HEK293T; at 17.4 µM (top of the series)) | outcome (HEK293T; at 44.8 µM (top of the series)) | Potency (MCC-13) | Potency (MCC-26) | Potency (MKL-1) | Potency (MKL-2) | Potency (UISO) | Potency (WaGa)
